Test results: PubChem BioAssay (NCATS)
Results filed as inconclusive are left out. A call without a number means that no potency is given here. Activity calls are given as the source filed them. Calls come from the whole dose curve; as a rule, active = well fitted curve in the direction sought with a large enough effect; inconclusive = small, poorly fitted or top-dose-only effect, or another doubt; inactive = no such curve, though single readings can be large; an effect the other way counts as inactive or inconclusive.

These compounds were tested on CRL-7250 (assay: qHTS assay to identify novel small-molecules to repurpose for Merkel cell carcinoma treatment (AID 1296009; note: nearly all actives have a fitted effect of over 60% in size)). Conditions: MCC and control cell lines, CellTiter-Glo viability, 72 h; at 44.8 µM (top of the series) unless noted.
Procedure, shortened: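 Cell viability, measured as CellTiter-Glo luminescence, was normalized between DMSO and no-cell wells. The cells had been exposed to 8- or 11-point compound dilutions for 72 hr at 37 degree celsius.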

SMILES	outcome
Clc1ccc2ncc(-c3cccc(NC4CNC4)n3)n2c1	inactive
CNCc1ccc(-c2[nH]c3cc(F)cc4c3c2CCNC4=O)cc1	inactive
C[C@]12CC[C@H](O)CC1=CC[C@@H]1[C@H]2CC[C@]2(C)C(c3cccnc3)=CC[C@H]12	inactive [at 17.4 µM]
O=C(C=Cc1c(C(=O)O)[nH]c2cc(Cl)cc(Cl)c12)Nc1ccccc1	inactive
Cc1c(C)c2c(c(C)c1OC(=O)c1cccnc1)CC[C@@](C)(CCC[C@H](C)CCC[C@H](C)CCCC(C)C)O2	inactive
CC(C[N+](C)(C)C)OC(N)=O (configuration not stated)	inactive
C1=CC2C3C=CC(C3)C2C1 (configuration not stated)	inactive [at 92 µM]
O=C(C=Cc1ccc(/C=C/C(=O)Nc2ccc(C3=NCCN3)cc2)cc1)Nc1ccc(C2=NCCN2)cc1	inactive
C[C@H](NC(=O)Cc1cc(F)cc(F)c1)C(=O)N[C@@H]1C(=O)N(C)c2ccccc2-c2ccccc21	inactive
O=C1CCCC2=C1C(c1[nH]ncc1Cl)N=C(Nc1nc3ccccc3o1)N2 (configuration not stated)	inactive
Cc1cc2c(cc1C1(c3ccc(C(=O)O)cn3)CC1)C(C)(C)CCC2(C)C	inactive
CC(C)[C@H](CO)Nc1nc(Nc2ccc(C(=O)O)c(Cl)c2)c2ncn(C(C)C)c2n1	inactive [at 17.4 µM]
O=S(c1cc(Cl)cc(Cl)c1O)c1cc(Cl)cc(Cl)c1O	inactive
O=C(O)CCC1CCC(c2cc(F)ccc2F)(S(=O)(=O)c2ccc(Cl)cc2)CC1 (configuration not stated)	inactive
CN1CCN(c2c(F)cc3c(=O)c(C(=O)O)cn4c3c2OCN4C)CC1	inactive [at 17.4 µM]
Nc1ccc(S(=O)(=O)Nc2ccccc2)cc1	inactive

SMILES	outcome
CCOC(=O)[C@@H](N)CCC(=O)N[C@@H](CSCc1ccccc1)C(=O)N[C@@H](C(=O)OCC)c1ccccc1	inactive
CC(C)(C)C(=O)Oc1ccc2c(c1)nc(NC(=O)c1cccc([N+](=O)[O-])c1)n2CCCO	inactive
COc1c(Cl)cc2c([nH]c3cnccc32)c1NC(=O)c1cccnc1C	inactive
Cc1nnc(C(C)C)n1C1CC2CCC(C1)N2CC[C@H](NC(=O)C1CCC(F)(F)CC1)c1ccccc1 (some centres not stated)	inactive
COc1ccccc1N1CCN(CC(O)COc2cc(OC)c(OC)c(OC)c2)CC1 (configuration not stated)	inactive
Cc1cccc(Nc2nc(N[C@@H]3CCCC[C@H]3N)ncc2C(N)=O)c1	inactive
O=[N+]([O-])c1cccc(S(=O)(=O)NCCNS(=O)(=O)c2cccc([N+](=O)[O-])c2)c1	inactive
COc1ccc2c(c1)c1c3n2CCN(C)C3=NCC1	inactive
CC(C)CCCC(C)CCCC(C)CCCCC(C)CCCC(C)CCCC(C)C (configuration not stated)	inactive
Clc1ccccc1CN1CCc2sccc2C1	inactive
CCCCC(CC)COC(=O)c1ccc(N(C)C)cc1 (configuration not stated)	inactive
COc1ccc(-c2oc3cc(OC)ccc3c2C(=O)c2ccc(C#N)cc2)cc1	inactive
Cn1c(NCCN(CCO)CCCc2ccc([N+](=O)[O-])cc2)cc(=O)n(C)c1=O	inactive
CC(C)OC(=O)c1cc(C(=O)OC(C)C)cc([N+](=O)[O-])c1	inactive [at 92 µM]
CS(=O)(=O)Oc1ccc2c(NC(N)=O)c(C(=O)c3ccc(Cl)cc3Cl)oc2c1	inactive
Cc1cccc(C)c1NC(=O)c1ccccc1C(=O)O	inactive

Each compound was assayed on C33A (assay: Primary qHTS to identify gynecologic anti-cancer compounds using libraries of approved drugs and bioactive compounds (AID 1345084; note: nearly all actives have a fitted effect of over 55% in size)). Conditions: Gynecologic cancer cell panel viability, ATPlite luminescence, 48 h; series mostly up to 57.5 µM.
Procedure, shortened: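 Measured: luminescence after ATPlite addition (15 min, RT). Exposure: 48 h, 37 C, 5% CO2.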

SMILES	Potency
CCC1(CCC(C)C)C(=O)NC(=O)NC1=O	inactive
Nc1ccc([N+](=O)[O-])cc1	inactive
COc1ccc(C(c2ccc(OC)cc2)C(Cl)(Cl)Cl)cc1	inactive
CCOC(=O)Nc1ccc(NCc2ccc(F)cc2)cc1N	inactive
O=C(O)CCCOc1ccc(Cl)cc1Cl	inactive
